Here are results for 15 compounds from PubChem BioAssay.

Molecules are shown by their SMILES. Values without a mark were called inactive. The source made the active and inactive calls.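 How the source made its calls: active means inhibition at or above 50% relative to wild type and mutant plate controls; inactive means inhibition below 50%.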

The assay in a line: inhibitors of Chlamydomonas gravitaxis, primary screen, whole organism, Chlamydomonas reinhardtii, WT vs cilia-less mutant, absorbance, 96-well (AID 463189).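 Further: 0% = wild type cc124 cells in DMSO and 100% = ciliumless bld1 mutant cells.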 Particulars: OD600 absorbance, 2 days, at 10 µM, hits give high values.
One may read the inhibition as the change of the read-out against control, counted positive when it falls. As for `O=C(c1ccccc1F)N1CCC(N2CCCCCC2)CC1`, the inhibition was 50.6% (active). With `CCOc1ccc(CCNC(=O)C(O)c2ccccc2)cc1` (stereo not given) the figure was 25.5%; with `CCN(CC)CCN1C(=O)C(=O)/C(=C(/O)c2ccc(C)cc2)C1c1cccnc1` (stereo not given), 8.05%; with `C=CCOC(=O)C1=C(C)NC(SCC(=O)N(CC)CC)=C(C#N)C1c1ccco1` (stereo not given), -0.086%. The figure for `CCOC(=O)CSc1nc(N)c(C#N)c(-c2ccc(OC)cc2)c1C#N` is -7.05%; for `COc1ccc(OC)c(NC(=O)CSC2=C(C#N)C(c3ccco3)C3=C(CCCC3=O)N2)c1` (stereo not given) it is 20.2%; for `CCCOc1ccc(N2C(=O)CC(N(Cc3ccc(S(N)(=O)=O)cc3)C(=O)CC)C2=O)cc1` (stereo not given) it is 2.36%. The figure for `Cc1ccc2[nH]c3c(c2c1)CCCC3C(N)=O` (stereo not given) is 3.14%.

`COc1ccc(C=NCCC2(O)CC(C)N(C)CC2C)cc1` (stereo not given): the inhibition is 7.82%. Take `CC(C)(C)C1CCC2(CC1)C(C#N)=C(SCC(=O)Nc1ccccc1)NC(=O)C2C#N` (stereo not given): the inhibition was 10.8%. As for `CC1(C)Cc2c(C#N)c(NCCc3ccccc3)nc(-c3ccco3)c2CO1`, the inhibition was 34.4%. The figure for `CCOC(=O)c1cc2cc(OC)ccc2[nH]1` is 26.5%; for `COC(=O)CSC1=C(C#N)C(=O)NC2(CCCCC2)S1` it is -6.72%. With `CCOC(=O)CC1=C(C(=O)OCC)C(c2ccc(OC)c(OC)c2)C(C#N)=C(N)O1` (stereo not given) the figure was 24.9%; with `COC(=O)c1ccc(OC(=O)c2ccc(OC)c(OC)c2)c(OC)c1`, 1.14%.
